Screens: PubChem, National Center for Advancing Translational Sciences (NCATS)
Only a selection was taken, and hits are over-represented in it overall.
GoLoco inh red: RGS12 GoLoco-Gai1 interaction inhibition; P63096; Gai1:RGS12 GoLoco peptide FP, rhodamine, 10 min; Potency, µM (highest dose often 61.6 µM), for the others: at the highest dose activity, negative = inhibition, usual class: inhibitors; 0.44% of 230,000 active; AID 880; active = well fitted inhibition curve with a large enough effect, not every such curve was filed as active; inactive = no such curve, though single readings can be large or run the other way; also: % is scaled to controls: 0 for no effect and ±100 for the full control effect; nearly all actives have a fitted effect of over 30% in size
KDM4E inh: blocks human JMJD2E demethylase activity; AID 2147; B2RXH2; JMJD2E catalytic domain, FDH-coupled NADH fluorescence (FDH is formaldehyde dehydrogenase); 1.6% of 230,000 active; Potency, µM (titrated, usually from 57.1 µM), inactives show at the top dose activity change, negative = inhibition, actives largely listed as inhibitors; active = well fitted inhibition curve with a large enough effect, not every such curve was filed as active; inconclusive = small, poorly fitted or top-dose-only effect, or another doubt; inactive = no such curve, though single readings can be large or run the other way;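 also: 0% = wells with enzyme and -100% = buffer wells without enzyme; nearly all actives have a fitted effect of over 50% in size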
L3MBTL1 inh-1: L3MBTL1 (human) inhibition; AlphaScreen L3MBTL1–H3K9me1 peptide binding; Q9Y468; AID 485360; 0.66% of 230,000 active; Potency, µM (doses to about 57.1 µM), for inactives: at the top dose activity, negative = inhibition, usual class: inhibitors; also: % is scaled to controls: 0 for no effect and ±100 for the full control effect; nearly all actives have a fitted effect of over 60% in size
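Displacement of a biotinylated histone H3(1-15) peptide monomethylated at Lys9 (75 nM) from L3MBTL1 (50 nM) was measured by AlphaScreen after a 30 min room-temperature compound incubation; cefsulodin titration served as intraplate control.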
RECQ1 helicase: RECQ1 (human) helicase inhibition. RECQ1 DNA unwinding, red fluorescence kinetic read. Potency, µM (highest dose often 57.3 µM), inactives show top-dose activity, negative = inhibition, actives largely listed as inhibitors. 0.54% of 240,000 active. AID 2549;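 also: plate controls were vehicle for no effect and no enzyme for full effect; nearly all actives have a fitted effect of over 30% in size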
Target sequence (P46063 whole entry, looked up): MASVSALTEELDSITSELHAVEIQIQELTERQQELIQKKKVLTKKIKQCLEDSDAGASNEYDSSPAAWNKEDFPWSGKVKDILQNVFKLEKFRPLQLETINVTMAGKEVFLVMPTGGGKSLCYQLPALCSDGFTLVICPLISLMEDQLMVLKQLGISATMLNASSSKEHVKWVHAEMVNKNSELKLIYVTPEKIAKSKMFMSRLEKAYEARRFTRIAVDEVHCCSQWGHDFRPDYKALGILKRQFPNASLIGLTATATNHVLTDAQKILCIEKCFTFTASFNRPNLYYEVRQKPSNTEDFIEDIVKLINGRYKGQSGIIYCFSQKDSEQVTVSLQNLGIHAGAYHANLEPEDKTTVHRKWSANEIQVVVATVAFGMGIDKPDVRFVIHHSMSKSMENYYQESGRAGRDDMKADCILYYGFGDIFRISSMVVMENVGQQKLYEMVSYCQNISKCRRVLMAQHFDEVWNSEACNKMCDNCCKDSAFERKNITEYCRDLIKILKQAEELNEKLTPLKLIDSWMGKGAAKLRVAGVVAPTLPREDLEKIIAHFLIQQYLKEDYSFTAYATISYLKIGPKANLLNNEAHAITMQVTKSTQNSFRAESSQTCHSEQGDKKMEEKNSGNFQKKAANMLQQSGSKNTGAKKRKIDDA
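RECQ1T1 50 nM; forked duplex (20 bp + 30-nt ss tails) 200 nM, ATP 2 mM final; pH 8.0, 2 mM MgCl2, 2.5 ug/ml poly(dI-dC); 15 min compound preincubation; discontinuous kinetic read over 2 h at RT.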
APE1 inh-1: APE1 (human) endonuclease inhibition | AID 2517 | 0.35% of 350,000 active | recombinant APE1, TAMRA/BHQ-2 abasic DNA cleavage fluorescence | Potency, µM (titrated, usually from 65.8 µM), for inactives: at the highest dose activity change, negative = inhibition, usual class: inhibitors | P27695;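 also: plate controls were vehicle for no effect and reference inhibitor for full effect; nearly all actives have a fitted effect of over 55% in size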
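Quantitative HTS: incision of a TAMRA/BHQ-2 double-stranded substrate bearing a tetrahydrofuran abasic site by 0.75 nM APE1 raises fluorescence. Substrate 50 nM final, added after 15 min compound preincubation at room temperature; progress as third-minus-first kinetic read difference.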
BLM inh-1: blocks DNA unwinding by human BLM helicase | AID 2528 | recombinant BLM DNA unwinding, fluorescence dequenching | Potency, µM (top dose mostly 56.1 µM), without a hit: top-dose activity change, negative = inhibition, usual class: inhibitors | 0.2% of 350,000 active;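 also: plate controls were vehicle for no effect and no enzyme for full effect; nearly all actives have a fitted effect of over 35% in size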
DNA dye displace: counter-screen for APE1 inhibitors: DNA dye displacement. shares compounds with APE1 inh-1. DNA fluorescent dye displacement counterscreen, fluorescence. Potency, µM (titrated, usually from 28.5 µM), without a hit: top-dose activity change, negative = inhibition, usual class: inhibitors. 7% of 480 active;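 also: loss of thiazole orange fluorescence as the dye is displaced from duplex DNA; 0% = ThO with dsDNA and no compound and -100% = ThO without dsDNA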
Endo IV inh: blocks E. coli endonuclease IV DNA cleavage; shares compounds with APE1 inh-1; E. coli Endo IV, fluorogenic AP-site DNA cleavage; Potency, µM (series often up to 27.1 µM), without a hit: at the highest dose activity change, negative = inhibition, hits mostly inhibitors; 4% of 560 active; AID 2565;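 also: plate controls were uninhibited enzyme wells for no effect and no enzyme buffer wells for full effect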
APE1 inh-2: confirmation of inhibitors of human APE1 endonuclease; AID 2572; Potency, µM (series often up to 57.1 µM), without a hit: at the top dose activity change, negative = inhibition, most hits filed as inhibitors; 44% of 750 active; purified APE1, fluorogenic abasic-site DNA cleavage; shares compounds with APE1 inh-1; also: % is scaled to controls: 0 for no effect and ±100 for the full control effect; nearly all actives have a fitted effect of over 30% in size
APE1 FP inh: APE1 (human) DNA binding inhibition, fluorescence polarization | shares compounds with APE1 inh-1 | APE1 binding to TAMRA-labelled double-stranded DNA, fluorescence polarization displacement | Potency, µM (top dose mostly 28.5 µM), inactives show at the top dose activity, negative = inhibition, most hits filed as inhibitors | 7% of 480 active | AID 2573; also: % is scaled to controls: 0 for no effect and ±100 for the full control effect
BLM inh-2: BLM (human) helicase inhibition, confirmation; shares compounds with BLM inh-1; BLM DNA unwinding, fluorescence quenching, biochemical; Potency, µM, without a hit: max response, negative = inhibition, hits mostly inhibitors; 40% of 220 active; AID 2585;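 also: strand separation dequenches TAMRA so unwinding raises red fluorescence; series mostly up to about 69 µM; % is scaled to controls: 0 for no effect and ±100 for the full control effect; nearly all actives have a fitted effect of over 45% in size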
L3MBTL1 inh-2: blocks human L3MBTL1 methyl-lysine binding; 91% of 500 active; shares compounds with L3MBTL1 inh-1; L3MBTL1 methyl-lysine binding inhibition, biochemical qHTS; Potency, µM, actives largely listed as inhibitors; AID 540279; also: nearly all actives have a fitted effect of over 70% in size
AlphaScreen ctr2: AlphaScreen signal inhibition, L3MBTL1 hit counter-screen; shares compounds with L3MBTL1 inh-1; AlphaScreen counterscreen, signal inhibition; Potency, µM (highest dose often 57.1 µM), for inactives: top-dose activity change, negative = inhibition, actives largely listed as inhibitors; 500 tested, under 10 active; also: 0% is about no effect
Numbers without * were called inactive; i = inactive; ? = inconclusive; · = not tested or not shown; [ ] = another dose, or the depositor's remark. Unless noted, calls follow the shape of the dose curve; as a rule, active = well fitted curve in the direction sought with a large enough effect; inconclusive = small, poorly fitted or top-dose-only effect, or another doubt; inactive = no such curve, though single readings can be large; an effect the other way counts as inactive or inconclusive. Potency is read from the fitted curve at half-maximal effect.

SMILES	GoLoco inh red	KDM4E inh	L3MBTL1 inh-1	RECQ1 helicase	APE1 inh-1	BLM inh-1	BLM inh-2	others
N#Cc1c(SCC(=O)Nc2nncs2)sc2c(O)cc(=O)[nH]c12	·	·	·	·	-92%	11µM*	?
Oc1c(Br)cc(Br)cc1CNc1cccc2cccnc12	·	·	35µM*	·	-13%	?	·	L3MBTL1 inh-2=?;AlphaScreen ctr2=-17%
CC(=O)C1=C(O)C(=O)N(Cc2ccccc2)C1c1ccco1 (stereo not drawn)	-7%	?	-24%	-15%	1µM*	-6%	·	DNA dye displace=-5%;Endo IV inh=5%;APE1 inh-2=?;APE1 FP inh=0%
O=C1CCCC(O)=C1N=Nc1ccc(C(=O)O)cc1	-15%	?	3.2µM*	?	8.9µM*	41%	·	DNA dye displace=?;Endo IV inh=66%;APE1 inh-2=10µM*;APE1 FP inh=-10%
O=C(O)Cn1c(C(=O)Nc2nc(-c3ccccc3Cl)cs2)cc2ccccc21	·	·	·	-5%	-1%	-3%	·
O=C(O)c1cccc(-n2cccc2/C=C/[N+](=O)[O-])c1	-17%	?	2.8µM*	?	4µM*	60%	·	DNA dye displace=-4%;Endo IV inh=17%;APE1 inh-2=4.5µM*;APE1 FP inh=?;L3MBTL1 inh-2=1.7*;AlphaScreen ctr2=5%
O=C1C2C3C=CC(CC3)C2C(=O)N1/N=C/c1ccc(O)cc1 (stereo not drawn)	-3%	-1%	3%	i	-3%	3%	·
Cc1ccc(C)c(S(=O)(=O)c2nnn3c2nc(NC2CCCCC2)c2sccc23)c1	·	·	·	·	·	-10%	·
CC1(OC(=O)c2ccc(Cl)nc2)C(=O)C=C2C=C(C3CC3)OC=C2C1=O (stereo not drawn)	6%	-4%	·	?	-8%	-2%	·
Cc1cc(/C=C(/C#N)c2nc3ccccc3[nH]2)c(C)n1-c1cc(C(=O)O)cc(C(=O)O)c1	12%	22µM*	3.5µM*	2%	?	-5%	·	DNA dye displace=31%;Endo IV inh=4%;APE1 inh-2=?;APE1 FP inh=?;L3MBTL1 inh-2=1.5*;AlphaScreen ctr2=-15%
COc1ccc(C(=O)Nc2nnc(SCc3cc(=O)c4cc(C)cc(C)c4[nH]3)s2)cc1	·	·	·	·	·	20µM*	18µM*
CCOC(=O)c1sc2nc(CC(=O)OC)nc(NCc3ccco3)c2c1C	55%	?	-13%	-28%	-10%	-16%	·
COc1ccc(CN2CCc3c(c(=O)n4ncc(C(=O)N5CCN(c6ccccc6OC)CC5)c4n3C)C2)cc1	·	·	·	·	·	0%	·
COc1ccccc1CNC(=O)/C=C/c1ccc(Br)o1	5%	-12%	·	-9%	14%	10µM*	-11%
O=C(CC1NCCNC1=O)Nc1cccc(F)c1 (stereo not drawn)	·	·	·	·	·	0%	·
O=c1c2c([N+](=O)[O-])cc([N+](=O)[O-])cc2sn1Cc1ccccc1	·	·	·	·	-1%	-7%	·
Cn1cc(C2=C(c3ccc(Cl)cc3Cl)C(=O)NC2=O)c2ccccc21	57%	2%	·	?	?	-4%	·	Endo IV inh=-9%[57.1 µM];APE1 inh-2=25µM*
Cc1ccc(-c2cc(-c3ccco3)c(C#N)c(=O)[nH]2)cc1	11%	?	28µM*	?	35µM*	25µM*	·	DNA dye displace=4%;Endo IV inh=-1%;APE1 inh-2=?;APE1 FP inh=?;L3MBTL1 inh-2=21*;AlphaScreen ctr2=-1%
O=C(O)CCCN1C(=O)/C(=C\c2ccco2)SC1=S	43%	?	25µM*	?	20µM*	59%	·	DNA dye displace=-4%;Endo IV inh=69%;APE1 inh-2=?;APE1 FP inh=-1%;L3MBTL1 inh-2=?;AlphaScreen ctr2=1%
CCCCN1Cc2c(nc3cc(-c4ccco4)[nH]n3c2=O)C1=O	-26%	?	28µM*	-8%	-8%	18µM*	-6%	L3MBTL1 inh-2=27*;AlphaScreen ctr2=-26%
COc1cccc(C2/C(=C(\O)c3ccc4c(c3)OCCO4)C(=O)C(=O)N2CCN(C)C)c1 (stereo not drawn)	15%	-4%	7%	i	?	8.9µM*	-7%
Cc1nc(N)sc1-c1csc(Nc2ncccn2)n1	7%	-11%	2%	-5%	?	-20%	·	APE1 inh-2=?
O=C(O)c1cc(-c2ccc(/C=C3\NC(=O)N(c4ccccc4)C3=O)o2)ccc1Cl	-3%	?	20µM*	25µM*	25µM*	5%	·	APE1 inh-2=?;L3MBTL1 inh-2=3*;AlphaScreen ctr2=3%
COC/C=C/C1=CC2=CC(=O)C(C)(OC(=O)c3ccco3)C(=O)C2=CO1 (stereo not drawn)	27%	?	·	28µM*	20µM*	-14%	·	DNA dye displace=?;Endo IV inh=?;APE1 inh-2=?;APE1 FP inh=13µM*
CCc1ccc(C(=O)c2cn(CC(=O)Nc3cccc(OC)c3)c3ccc(OC)cc3c2=O)cc1	·	·	-3%	·	28%	20µM*	20µM*
SMILES	GoLoco inh red	KDM4E inh	L3MBTL1 inh-1	RECQ1 helicase	APE1 inh-1	BLM inh-1	BLM inh-2	others
Cc1ccc(S(=O)(=O)Nc2c(C)nn(C)c2C)cc1C	·	·	2%	·	4%	·	·
CCC[C@H](NC(=O)[C@H](CC(C)C)N(C)C(=O)CNC(=O)[C@@H](NC(=O)[C@H](Cc1ccccc1)NC(=O)[C@H](CCCCN)NC(=O)[C@@H](N)CC(=O)O)C(C)C)C(N)=O	·	·	·	-6%	-7%	-4%	·
COc1cccc(NC(=O)Cn2cc(C(=O)c3ccc(C)cc3)c(=O)c3cc(OC)ccc32)c1	·	·	-3%	·	9%	?	·
O=c1ccc2[n+]([O-])c3ccc(O)cc3oc-2c1	10µM*	?	3.2µM*	16µM*	25µM*	·	·	DNA dye displace=14%;Endo IV inh=?;APE1 inh-2=13µM*;APE1 FP inh=0.018µM*
COc1cccc([C@@H]2Oc3ccc(Br)cc3C(=O)[C@H]2OC(=O)N[C@H](C)C2CCCCC2)c1	6%	-6%	·	i	0%	0%	·
CCN(CCO)c1nc(SC)nc2c1sc1nc(-c3ccco3)c3c(c12)CCC3	33%	3.5µM*	-24%	-5%	?	10µM*	?
Cc1ncc(COP(=O)(O)O)c(C=O)c1O	4%	·	·	·	·	1%	·
N#CCCn1c(=O)c(-c2cc(F)cc(F)c2)nc2cnc(N3CCOCC3)nc21	4%	·	·	i	0%	0%	·
